Cruzain inh Det = blocks cruzain activity in presence of Triton detergent; P25779; purified cruzain, Z-FR-AMC fluorescence, 0.01% Triton; Potency, µM, for the others: max response, negative = inhibition, most hits filed as inhibitors; 200,000 compounds, 0.43% hits; AID 1478;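 also: plate controls were neutral wells for no effect and buffer without enzyme for full effect; nearly all actives have a fitted effect of over 40% in size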
Target sequence (P25779 123-467 limits assumed): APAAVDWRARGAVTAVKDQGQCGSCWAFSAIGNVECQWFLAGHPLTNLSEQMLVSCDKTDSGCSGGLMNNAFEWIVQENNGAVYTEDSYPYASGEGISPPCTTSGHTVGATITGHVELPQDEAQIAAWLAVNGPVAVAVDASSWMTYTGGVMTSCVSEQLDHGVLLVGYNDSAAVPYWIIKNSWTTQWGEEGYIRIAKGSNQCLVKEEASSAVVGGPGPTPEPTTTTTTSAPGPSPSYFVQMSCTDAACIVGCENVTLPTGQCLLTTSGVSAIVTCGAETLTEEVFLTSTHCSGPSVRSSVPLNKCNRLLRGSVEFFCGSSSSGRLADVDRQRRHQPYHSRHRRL
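15 min RT preincubation of 1.5 nM cruzain with compound, then 2 uM Z-FR-AMC added; kinetic AMC fluorescence, 60 s delta. Triton X-100 0.01%, pH 5.5.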
Cruzain inh noDet = blocks cruzain activity in detergent-free assay | purified cruzain, Z-FR-AMC fluorescence, no detergent | Potency, µM, for the others: max response, negative = inhibition, hits mostly inhibitors | 200,000 compounds, 2.3% hits | AID 1476;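 also: plate controls were enzyme without inhibitor for no effect and buffer without enzyme for full effect; nearly all actives have a fitted effect of over 40% in size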
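Detergent-free condition (0.00005% Triton X-100) in acetate buffer pH 5.5 with DTT. 1.5 nM enzyme and compound were pre-mixed 15 min, then 2 uM Z-FR-AMC substrate added; reaction progress from fluorescence change between first and third reads (60 s).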
An asterisk follows results filed as active; u = inconclusive. Most compounds without a hit are left out; they make up all but 2.4% or so of the library. Calls follow the shape of the dose curve; as a rule, active = well fitted curve in the direction sought with a large enough effect; inconclusive = small, poorly fitted or top-dose-only effect, or another doubt; inactive = no such curve, though single readings can be large; an effect the other way counts as inactive or inconclusive. Potency is read from the fitted curve at half-maximal effect.

SMILES	Cruzain inh Det	Cruzain inh noDet
O=C(O)[C@H](/C=C\c1ccccc1)c1ccccc1	2%	-4%
CC1=C(C(=O)Nc2cccc(C)c2C)C2(CCCCC2)OC1=O	-1%	5%
Cc1ccc(-c2cn3c(n2)sc2cc(C(=O)NC4CCCCCC4)ccc23)c(C)c1	-1%	10µM*
COc1ccc2c(c1)c1nnc(SCC(=O)N3C(C)CCCC3C)nc1n2C (stereo not given)	18µM*	-17%
CC(C)(C)c1ccc(C(=O)Nc2ccccc2C(=O)OCc2cc(=O)n3ccsc3n2)cc1	1%	-8%
O=C(NCCC1=CCCCC1)c1ccc2c(c1)N(Cc1ccc(F)cc1)C(=O)c1ccccc1S2(=O)=O	-1%	u
N#Cc1ccc(Oc2nc(C#N)cc(-c3ccccc3)n2)cc1	14µM*	-23%
ClCCl	-1%	0%
CC(=O)c1ccc2c(c1)Nc1ccccc1S2	1%	25µM*
CCCCC/C=C\C/C=C\C/C=C\CCCCC(=O)NC(C)C(=O)O (stereo not given)	-2%	5%
CN(C)CCNc1oc(/C=C/c2ccccc2)nc1C#N	-29%	25µM*
COc1cccc(-c2cc(C(F)(F)F)nc(NCCc3ccccc3)n2)c1	-10%	-14%
CCCCCCCCCCCCCCCC(O)C(N)CO (stereo not given)	18µM*	u
Cc1cccc(-c2noc(-c3ccc(NCc4ccccc4)c([N+](=O)[O-])c3)n2)c1	-4%	9%
CC(C)CN(CCNC(=O)c1cn(C)c2ccc(S(=O)(=O)N3CCCCCC3)cc2c1=O)CC(C)C	-1%	2%
O=c1c2c(-c3ccccc3)csc2ncn1/N=C/c1c2ccccc2cc2ccccc12	-5%	10µM*
CCOC(=O)C1=C(CSc2nc3ccccc3s2)NC(=O)NC1c1cc(C)ccc1C (stereo not given)	2%	32µM*
Nc1ccc(Nc2ccccc2N)cc1	-9%	25µM*
CCC(C)(C)C1CCc2c(sc(NC(=O)C3c4ccccc4Oc4ccccc43)c2C(N)=O)C1 (stereo not given)	-2%	-2%
CC(C)(O)[C@H](O)COc1c2occc2cc2ccc(=O)oc12	0%	0%
c1nc(NC2CCNCC2)c2cc(-c3ccoc3)ccc2n1	1%	-14%
COc1ccc(S(=O)(=O)Nc2cccc(-c3ccc(N4CCCC4)nn3)c2)cc1F	-5%	-15%
COc1ccccc1CCNC(=O)c1ccc2c(c1)c(C)c(C)n2Cc1ccc(Cl)cc1	3%	13µM*
CCCc1cc(C(=O)Nc2sc(C)c(C)c2C(=O)OCC)no1	-3%	20µM*
CCOc1ccc(C(=O)Nc2c(C(=O)Nc3ccccc3F)oc3ccccc23)cc1OCC	1%	-2%
SMILES	Cruzain inh Det	Cruzain inh noDet
CCOC(=O)C1=C(N)n2c(s/c(=C\c3cccnc3)c2=O)=C(C(=O)OCC)C1c1cccnc1 (stereo not given)	-2%	u
Cc1cc(C)cc(NC(=O)Cn2c(=O)n(-c3cc(C)cc(C)c3)c(=O)c3oc4ccccc4c32)c1	-2%	-28%
CCOC(=O)c1c(NC(=O)c2cc(C(C)C)on2)sc(C)c1C	-2%	-11%
O=C1CC(c2nc(-c3cccc(Cl)c3)no2)CN1c1ccc2c(c1)OCCO2 (stereo not given)	-7%	20%
COc1ccccc1/C=C(/CC(=O)NCc1ccccc1)c1nc2ccccc2s1	-4%	u
CC(=O)[C@H](CC(C)C)NC(=O)[C@@H](CC(C)C)NC(=O)[C@H](CC(C)C)NC(=O)OCc1ccccc1	0.0035µM*	0.013µM*
Nc1nc(SCc2ccccc2Cl)cc(C(=O)O)n1	1%	-4%
O=C1OCCN1C(=O)[C@H]1[C@H](c2ccc([N+](=O)[O-])cc2)C(c2ccccc2)=NN1c1ccccc1	4%	u
CC(C)=CCCC(C)C1CC[C@@]2(C)C3=C(CC[C@@]12C)C1(C)CCC(O)C(C)(C)C1CC3 (stereo not given in full)	-3%	u
CC(NC(=O)c1cc(-c2ccc(Br)cc2)on1)c1ccccc1 (stereo not given)	7%	16µM*
COC(=O)C1=C(C)OC(N)=C(C#N)C1c1c(C)nn(-c2ccccc2)c1Cl (stereo not given)	-2%	-12%
Cc1ccc(N2C(=O)C3C(C2=O)C(C(=O)c2ccc(Cl)cc2)N2CCCC32)cc1 (stereo not given)	-12%	-4%
N#Cc1ccc(N/N=C/c2cn(-c3ccccc3)nc2-c2ccccc2)c([N+](=O)[O-])c1	-5%	5µM*
CCCn1c(=N)c(C(=O)NCc2cccnc2)cc2c(=O)n3cccc(C)c3nc21	-2%	3%
Cc1cc(NC(=O)COC(=O)c2oc3c(Cl)cccc3c2C)no1	4%	13µM*
COc1cc(NC(=O)CSc2nc(C)c(C)c(C)n2)c(C)cc1[N+](=O)[O-]	-2%	5%
CC(=O)OC1=CC2=CC[C@H]3[C@H]4CCC(=O)[C@@]4(C)CC(=O)[C@]3(S)[C@]2(C)CC1	-4%	-2%
O=C(CC1SC(=Nc2ccccc2)N(CCCO)C1=O)Nc1ccc(Cl)cc1 (stereo not given)	-13%	u
COc1ccccc1CC(=O)Nc1cc2oc3ccccc3c2cc1OC	3%	-24%
CCc1ccc(NC(=O)CO/N=C(\C)c2cc3ccccc3o2)cc1	-9%	-9%
O=C(NCCC1=CCCCC1)c1ccc2c(c1)N(Cc1cccc(Cl)c1)C(=O)c1ccccc1S2=O (stereo not given)	-2%	13µM*
C#CCn1c(COc2ccccc2C)nc2ccccc21	-2%	-2%
COc1ccc(CCNC(=O)C(=O)NCC(c2cccs2)S(=O)(=O)c2ccccc2)cc1 (stereo not given)	2%	18%
O=C(Nc1ccccc1)C1CCCCC1	2%	7%
COC(=O)c1cc2oc(C)cc2n1Cc1c(C)cc(C)cc1C	-1%	6%
SMILES	Cruzain inh Det	Cruzain inh noDet
Cc1cc(N2CCCCC2)nc2ccc(NC(=O)CCC(=O)N3CCN(c4cccc(Cl)c4)CC3)cc12	16µM*	u
O=C(Nc1nc2c(Cl)cccc2s1)c1ccc(Br)o1	7%	15%
CCC(C)C(=O)OC1C2CC3=C4CC(=O)OC(c5ccoc5)[C@]4(C)CCC3[C@@](C)(C2=O)C(CC(=O)OC)C1(C)C (stereo not given in full)	-5%	u
O=C(/C=C/c1ccc(Br)cc1)c1ccc(NC2=NCCCS2)cc1	-17%	u
O=C(Nc1ccccc1N1CCN(c2ccccc2)CC1)C12CC3CC(CC(C3)C1)C2	5%	25µM*
c1ccc(C2=Nc3ccccc3OC2)cc1	-3%	-18%
COc1ccccc1NC(=O)c1ccc(S(=O)(=O)N2CCCC2)cc1	-1%	-1%
O=C(Nc1ncc(Cc2ccc(C(F)(F)F)cc2)s1)c1ccc(-c2cccc([N+](=O)[O-])c2)o1	-3%	13µM*
COc1ccc2cc(CN(CCc3ccccc3)Cc3nnnn3Cc3ccco3)c(=O)[nH]c2c1	-12%	14%
COc1ccc(OC)c(CNC(=O)c2ccc3c(c2)c(C)c(C)n3Cc2ccc(Cl)cc2)c1	2%	7.9µM*

Screening results (PubChem BioAssay)
